Measured values as given in PubChem BioAssay AID977607 (Broad Institute, 2014).
About 460 (31%) of roughly 1,500 compounds were called active. Another 1% or so got no clear call; they are omitted.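 Rule for the calls: active = curve reaches 40% activation over neutral controls at an AC40 no higher than the top valid tested concentration; inconclusive = no clear call, values can overlap the other calls; inactive = signal moving opposite to the expected increase, and the rest.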 A selection follows. Potency and affinity values are given separately.

test: GLuc-reported insulin release enhancers, glucose-stimulated beta cells – cell-based, INS-1E, Gaussia luciferase, luminescence, cherry-pick, set 2, dose response (AID 977607); conditions: INS-1E GLuc insulin secretion reporter, 2-3 h, active compounds read high; at 35 µM, 100% = signal doubled over neutral wells unless noted;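 note: 0% = median of the plate neutral control wells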

Max activation, inactive:
Cc1ccc2nc(N/N=C/c3ccccc3C#N)nc(-c3ccccc3)c2c1 -36.1%, COCc1[nH]nc2c1C(c1ccc(C)cc1)NC2=O (stereo not given) 25.3%, COc1ccc(S(=O)(=O)N2CCOCC2)cc1NC(=O)COc1ccccc1 -23.5%, CCOc1ccc(C(=O)OCC(=O)Nc2cc(C)on2)cc1OCC 24%, CCOc1ccc(-c2noc(CCC(=O)NC)n2)cc1OCC -18.4% [at 0.005 µM, 100% = signal doubled over neutral wells], CCC(=O)Nc1cc2nn(-c3ccc(OC)cc3)nc2cc1C -15.9% [at 3.8 µM, 100% = signal doubled over neutral wells], O=C(Cn1cnc2sc(-c3ccccc3)cc2c1=O)NCCc1ccccc1 -13.9% [at 11 µM, 100% = signal doubled over neutral wells], COc1ccc(C(C)=O)cc1Cn1cnc2c(cnn2C)c1=O -12.8% [at 0.015 µM, 100% = signal doubled over neutral wells], Cc1sc2ncn(CC(=O)NCc3ccccc3)c(=O)c2c1C -22.8% [at 0.015 µM, 100% = signal doubled over neutral wells], Cc1cc(-c2ccc(S(=O)(=O)N3CCN(C)CC3)s2)on1 -22.5%, OC(c1ccc(Cl)cc1)C(CN1CCOCC1)c1ccccc1 (stereo not given) -24.5%, COC(=O)c1ccc(CNC(=O)CCc2c[nH]c3ccccc23)cc1 -13.7% [at 0.015 µM, 100% = signal doubled over neutral wells], C/C(=N/Oc1nc(C)cc(C)n1)c1ccc(F)cc1 -10.7% [at 3.8 µM, 100% = signal doubled over neutral wells], COc1ccc(-n2c(O)cnc2Nc2nc(C)cc(C)n2)cc1OC -16.8% [at 0.135 µM, 100% = signal doubled over neutral wells], CNc1ccc(-c2ccccc2OC)cn1 -9.32% [at 1.2 µM, 100% = signal doubled over neutral wells], CNc1cc(-c2ccc(OC)c(OC)c2)ncn1 -15.3% [at 0.046 µM, 100% = signal doubled over neutral wells], O=C(NC1CCCC1)c1ccc(Cl)c(S(=O)(=O)N2CCOCC2)c1 23.2% [at 0.42 µM, 100% = signal doubled over neutral wells], Cc1ccccc1CSCc1ccc(C(=O)NCCCN2CCOCC2)o1 -12.1% [at 0.046 µM, 100% = signal doubled over neutral wells], CCOc1ccc2oc(=O)cc(CN3CCOCC3)c2c1 12.7%, CC(C)CC(=O)Nc1c2c(nn1-c1ccc(F)cc1)CS(=O)(=O)C2 -20.4% [at 1.2 µM, 100% = signal doubled over neutral wells], Cc1ccccc1-n1nc2c(c1NC(=O)c1cc3ccccc3oc1=O)CS(=O)(=O)C2 24.5% [at 3.8 µM, 100% = signal doubled over neutral wells], c1ccc(CNc2nc(Oc3ccncc3)c3sccc3n2)cc1 13.8% [at 11 µM, 100% = signal doubled over neutral wells], Cc1cc(Cl)ccc1-c1nc(NCc2ccccc2)nc2ccsc12 -22.5% [at 11 µM, 100% = signal doubled over neutral wells], C[C@@H]1CN([C@H](C)CO)C(=O)CCCn2cc(nn2)CO[C@H]1CN(C)S(=O)(=O)c1cccs1 -22.5% [at 11 µM, 100% = signal doubled over neutral wells], C[C@@H]1CC2=C(C(=O)OC(C)(C)O2)[C@H](c2ccc(F)cc2)O1 -20.8% [at 0.015 µM, 100% = signal doubled over neutral wells], NC(=O)c1ccsc1NC(=O)COC(=O)CNC(=O)c1ccc(Cl)cc1 -11.2% [at 0.005 µM, 100% = signal doubled over neutral wells], CC1(C(=O)NCc2ccccc2)CN(S(C)(=O)=O)CC(=O)N1C1CC1 (stereo not given) -10.6% [at 11 µM, 100% = signal doubled over neutral wells], CCN(CCC(=O)O)c1ccccc1 -16.1% [at 0.135 µM, 100% = signal doubled over neutral wells], O=C(Cn1cc(C(F)(F)F)ccc1=O)NCC1CCCO1 (stereo not given) -21% [at 0.015 µM, 100% = signal doubled over neutral wells], CC1=NS(=O)(=O)NC(C)(C)C1 51.2% [at 0.42 µM, 100% = signal doubled over neutral wells], COc1ccc(CCNC(=O)COC(=O)c2cncc(Br)c2)cc1OC -19.1%, CCc1ccc(OCC(=O)NC(=S)Nc2ccc(C)cc2C)c(Br)c1 -19.5% [at 0.046 µM, 100% = signal doubled over neutral wells], COCCN(CCOC)Cc1cc(=O)oc2cc(OC)c(Cl)cc12 13.5% [at 11 µM, 100% = signal doubled over neutral wells], O=C(COC(=O)C1CCC1)NC(=O)c1ccccc1 -14.8% [at 11 µM, 100% = signal doubled over neutral wells], Cc1ccc(OCC(=O)NC(C)c2ccccc2)cc1 (stereo not given) 22.7% [at 0.005 µM, 100% = signal doubled over neutral wells], CN(C)C(=O)COC(=O)c1cccnc1Nc1ccccc1F -17.2% [at 3.8 µM, 100% = signal doubled over neutral wells], CN(C)N1C(N)=C(C#N)C(c2ccc(F)cc2)C2=C1CCCC2=O (stereo not given) 30.5% [at 11 µM, 100% = signal doubled over neutral wells], CCOC(=O)Nc1ccc2c(c1)Sc1ccccc1N2C(=O)CCN1CCOCC1 -19.4% [at 0.0016 µM, 100% = signal doubled over neutral wells], CN1CCC(N(C)S(=O)(=O)c2ccc(NC(=O)COc3cccc(Cl)c3)cc2)CC1 -15.6%, O=C(N1CCOCC1)N1CCN(c2ccccn2)CC1 26.8% [at 1.2 µM, 100% = signal doubled over neutral wells], CC(C)OCC(O)CN1CCC(Cc2ccccc2)CC1 (stereo not given) -7.86% [at 0.005 µM, 100% = signal doubled over neutral wells], COc1ccc(CNC(=O)c2cnn3c(C(F)F)cc(C)nc23)cc1 24.2%, CC(=O)N1CCN(c2nnc(-c3ccccc3)c3ccccc23)CC1 -13.9% [at 0.005 µM, 100% = signal doubled over neutral wells], CCOC(=O)c1c(C)[nH]c(C(=O)COC(=O)c2cnccn2)c1C 27%, CCCCn1c(-c2ccncc2)nc2c1c(=O)[nH]c(=O)n2CC(C)C -13.3% [at 3.8 µM, 100% = signal doubled over neutral wells], COc1cc(OC)c(OC)cc1/C=N/n1c(C)nc2ccccc2c1=O -20.7% [at 0.42 µM, 100% = signal doubled over neutral wells], CCCc1cc(NCC2CCCO2)n2c(nc3ccccc32)c1C#N (stereo not given) -13% [at 0.015 µM, 100% = signal doubled over neutral wells], O=C(Cc1ccsc1)NNC(=O)c1ccccc1Cl -13.6%, O=C(NCc1ccco1)c1ccc2c(=O)n(CCC3=CCCCC3)c(=O)[nH]c2c1 -21.9%, Cc1cc2nc(-c3ccc(Cl)cc3)c(Cc3ccsc3)n2c(C)c1Br -39.9% [at 11 µM, 100% = signal doubled over neutral wells], COc1ccc(C(=O)NCC(=O)OCC(=O)Nc2sccc2C#N)cc1OC 24.5%, COc1ccc(C(=O)NCC(=O)OCC(=O)NC2CCCCCC2)cc1OC 19.5%, COc1ccc2[nH]c3c(NCCCN4CCCC4=O)ncnc3c2c1 11.2% [at 1.2 µM, 100% = signal doubled over neutral wells], Cc1ccc(S(=O)(=O)/N=C(/Nc2cccc(O)c2)c2ccccc2)cc1 48.6%, COc1cc(C(=O)Nc2cc(C(F)(F)F)ccc2N2CCOCC2)ccc1OCC(=O)N1CCOCC1 -13.6% [at 3.8 µM, 100% = signal doubled over neutral wells], Cc1ccc(C)c(S(=O)(=O)Nc2ccc(C(=O)N3CCC3)cc2)c1 27.7%, Cc1c(-c2cccc(Cl)c2)nc2ccccc2c1C(=O)NC1CC1 35.1% [at 1.2 µM, 100% = signal doubled over neutral wells], Cc1cc(C)cc(Cn2c3ccc(NC(=S)NCc4ccccc4F)cc3c(=O)n2C)c1 -51.1%, O=c1c2[nH]cnc2n(-c2ccc(F)cc2)c(=O)n1Cc1ccccc1 25.9% [at 0.42 µM, 100% = signal doubled over neutral wells], COC(=O)c1cccc(-n2c(=O)n(Cc3ccccc3)c(=O)c3[nH]cnc32)c1C 38.9% [at 11 µM, 100% = signal doubled over neutral wells]
